Drawing on ChEMBL document CHEMBL3988442, “University of Dundee, Small-Polar-MMV Screening Library” (2021), this text covers Percent Effect for nine molecules.

Common to all, as to set-up: scale not given: direction of the effect not stated beside the values
In test [1] the target is Protein translocase subunit SecA (Escherichia coli (strain K12)) (UniProt P10408). Kind of test: Assay to Identify E. coli SecA ATPase Inhibitors. To be noted: 30 µM. The format is functional.
Test [2] deals with T1, Ubiquitin-activating enzyme e1, putative (Leishmania donovani (strain BPK282A1)) (UniProt E9BSI1).
T1 sequence (whole entry): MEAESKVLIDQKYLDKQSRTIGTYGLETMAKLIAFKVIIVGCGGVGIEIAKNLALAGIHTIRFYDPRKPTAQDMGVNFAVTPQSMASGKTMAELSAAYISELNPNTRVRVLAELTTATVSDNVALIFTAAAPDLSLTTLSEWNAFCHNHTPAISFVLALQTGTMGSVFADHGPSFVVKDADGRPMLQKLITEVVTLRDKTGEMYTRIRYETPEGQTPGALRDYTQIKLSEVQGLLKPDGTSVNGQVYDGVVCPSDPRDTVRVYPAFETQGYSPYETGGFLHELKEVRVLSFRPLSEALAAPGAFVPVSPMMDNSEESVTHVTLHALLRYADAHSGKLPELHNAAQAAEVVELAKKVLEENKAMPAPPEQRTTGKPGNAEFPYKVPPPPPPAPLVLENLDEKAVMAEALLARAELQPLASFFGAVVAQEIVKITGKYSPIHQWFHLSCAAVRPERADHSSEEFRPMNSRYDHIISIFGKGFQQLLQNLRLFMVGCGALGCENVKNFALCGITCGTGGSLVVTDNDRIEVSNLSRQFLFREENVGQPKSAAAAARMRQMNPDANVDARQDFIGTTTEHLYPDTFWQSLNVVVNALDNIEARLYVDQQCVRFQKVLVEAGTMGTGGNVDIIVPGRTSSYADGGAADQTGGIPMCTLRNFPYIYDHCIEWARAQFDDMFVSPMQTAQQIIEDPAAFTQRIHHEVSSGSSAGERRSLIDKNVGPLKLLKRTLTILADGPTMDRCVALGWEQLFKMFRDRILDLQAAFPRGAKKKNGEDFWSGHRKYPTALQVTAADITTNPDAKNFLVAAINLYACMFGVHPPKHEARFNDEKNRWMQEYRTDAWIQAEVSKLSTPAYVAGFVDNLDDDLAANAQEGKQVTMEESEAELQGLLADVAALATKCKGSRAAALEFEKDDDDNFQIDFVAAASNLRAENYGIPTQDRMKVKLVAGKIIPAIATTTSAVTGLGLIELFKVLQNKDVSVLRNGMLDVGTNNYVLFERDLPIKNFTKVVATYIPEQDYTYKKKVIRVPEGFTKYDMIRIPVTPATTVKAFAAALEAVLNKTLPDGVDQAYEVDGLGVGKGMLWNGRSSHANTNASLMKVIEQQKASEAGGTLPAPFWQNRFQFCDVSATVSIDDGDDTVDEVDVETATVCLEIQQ
Kind of test: Leishmania donovani Ubiquitin Activating Enzyme (LdE1). The format is functional. To be noted: 30 µM.

In test [3] the target is AMP-activated protein kinase, AMPK (Homo sapiens) (UniProt P54646+O43741+P54619+Q9UGJ0+Q9Y478+Q13131+Q9UGI9). The experiment in a line: AMP-dependent Kinase enzyme assay. An in vitro enzyme assay that detects ADP turnover that is directly proportional to AMPK activity. This uses naive AMPK that is activated during the assay with MK-8722. To be noted: 30 µM. The format is functional.

Test [4] addresses Sialic acid-binding Ig-like lectin 9 (Homo sapiens) (UniProt Q9Y336). Kind of test: Hs-Siglec9 ALPHAscreen SOP 20170721. To be noted: 10 µM. On the technique in general: In Alpha technology, singlet oxygen from a donor bead excites a nearby acceptor bead.
A further test deals with Trypanosoma cruzi. The experiment in a line: Trypanosoma cruzi phosphomannomutase and mannose-1-phosphate guanylyltransferase assay. It counts as functional. To be noted: 10 µM.
Test [5] concerns the target T2, Arginase-2, mitochondrial (Homo sapiens) (UniProt P78540).
T2 sequence (whole entry): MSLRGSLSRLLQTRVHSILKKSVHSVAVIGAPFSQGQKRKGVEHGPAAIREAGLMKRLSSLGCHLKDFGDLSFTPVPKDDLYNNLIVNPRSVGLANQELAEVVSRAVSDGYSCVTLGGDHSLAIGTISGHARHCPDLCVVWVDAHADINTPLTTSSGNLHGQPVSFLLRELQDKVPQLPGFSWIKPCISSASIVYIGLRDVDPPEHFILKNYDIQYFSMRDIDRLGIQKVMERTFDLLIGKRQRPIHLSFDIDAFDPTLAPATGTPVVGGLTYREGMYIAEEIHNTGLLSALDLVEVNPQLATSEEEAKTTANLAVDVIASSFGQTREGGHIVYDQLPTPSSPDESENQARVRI
The experiment in a line: in vitro enzyme assay to detect the production of urea directly proportional to the activity of Arginase II. Note: in the data most compounds retested in dose-response had high values. The format is functional. To be noted: 33.3 µM.

The target in test [6] is T3, Proteasome subunit beta (Trypanosoma cruzi) (UniProt O96673).
T3 sequence (whole entry): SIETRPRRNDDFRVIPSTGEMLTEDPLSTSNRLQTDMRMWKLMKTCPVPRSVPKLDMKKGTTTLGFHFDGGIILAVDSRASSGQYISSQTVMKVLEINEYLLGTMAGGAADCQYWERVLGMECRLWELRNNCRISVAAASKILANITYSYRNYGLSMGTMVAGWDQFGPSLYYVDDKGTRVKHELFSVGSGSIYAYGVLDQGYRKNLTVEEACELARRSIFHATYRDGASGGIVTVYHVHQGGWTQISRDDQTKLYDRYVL
Kind of test: Trypanosoma cruzi proteasome chymotrypsin-like activity (TcProtChymo) assay. Note: in the data most compounds retested in dose-response had high values. It counts as functional. To be noted: 9.37 µM.

For the next test, the species on record is Homo sapiens. The experiment in a line: To identify inhibition of the IFN signalling (Jak-Stat) pathway via expression of an eGFP reporter gene under the control of an IFN-stimulated response element (ISRE) containing MxA promoter. The format is functional. To be noted: 30 µM.
For test [7], the target named is T4, Tyrosyl-tRNA synthetase, putative (Trypanosoma cruzi (strain CL Brener)) (UniProt Q4DSP6).
T4 sequence (whole entry): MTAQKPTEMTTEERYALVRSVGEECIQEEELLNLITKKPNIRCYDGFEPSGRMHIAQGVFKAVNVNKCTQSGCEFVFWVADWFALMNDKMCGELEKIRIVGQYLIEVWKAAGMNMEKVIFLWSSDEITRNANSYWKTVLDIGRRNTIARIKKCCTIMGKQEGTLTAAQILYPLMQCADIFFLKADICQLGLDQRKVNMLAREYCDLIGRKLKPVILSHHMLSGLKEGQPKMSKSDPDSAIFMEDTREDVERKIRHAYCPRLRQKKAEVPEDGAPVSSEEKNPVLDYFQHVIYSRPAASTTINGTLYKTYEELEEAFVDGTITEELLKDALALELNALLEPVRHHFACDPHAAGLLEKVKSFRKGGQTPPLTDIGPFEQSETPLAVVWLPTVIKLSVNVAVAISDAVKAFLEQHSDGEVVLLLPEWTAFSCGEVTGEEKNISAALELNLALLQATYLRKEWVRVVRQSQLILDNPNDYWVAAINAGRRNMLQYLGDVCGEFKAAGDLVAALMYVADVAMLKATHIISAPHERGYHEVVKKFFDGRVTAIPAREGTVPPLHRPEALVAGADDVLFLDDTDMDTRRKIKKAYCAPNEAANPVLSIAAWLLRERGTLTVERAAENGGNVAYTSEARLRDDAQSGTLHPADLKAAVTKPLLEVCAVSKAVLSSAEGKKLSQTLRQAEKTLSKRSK
Kind of test: Trypanosoma cruzi tyrosyl tRNA synthetase (TcYRS) _High Tyrosine SOP. Note: in the data most compounds retested in dose-response had high values. The format is functional. To be noted: 30 µM.

The target of test [8] is T4, Tyrosyl-tRNA synthetase, putative (Trypanosoma cruzi (strain CL Brener)). The experiment in a line: Trypanosoma cruzi tyrosyl tRNA synthetase (TcYRS) SOP. The format is functional. To be noted: 30 µM.
The target in test [9] is Chromo domain-containing protein 1 (Saccharomyces cerevisiae (strain ATCC 204508 / S288c) (Baker's yeast)) (UniProt P32657). Kind of test: ScCHD-1 Enzyme Inhibition Assay. Note: in the data most compounds retested in dose-response had high values. It counts as functional. To be noted: 30 µM.
Sequence of Chromo domain-containing protein 1 (Saccharomyces cerevisiae (strain ATCC 204508 / S288c) (Baker's yeast)) (P32657 whole entry, the tested form may be a part): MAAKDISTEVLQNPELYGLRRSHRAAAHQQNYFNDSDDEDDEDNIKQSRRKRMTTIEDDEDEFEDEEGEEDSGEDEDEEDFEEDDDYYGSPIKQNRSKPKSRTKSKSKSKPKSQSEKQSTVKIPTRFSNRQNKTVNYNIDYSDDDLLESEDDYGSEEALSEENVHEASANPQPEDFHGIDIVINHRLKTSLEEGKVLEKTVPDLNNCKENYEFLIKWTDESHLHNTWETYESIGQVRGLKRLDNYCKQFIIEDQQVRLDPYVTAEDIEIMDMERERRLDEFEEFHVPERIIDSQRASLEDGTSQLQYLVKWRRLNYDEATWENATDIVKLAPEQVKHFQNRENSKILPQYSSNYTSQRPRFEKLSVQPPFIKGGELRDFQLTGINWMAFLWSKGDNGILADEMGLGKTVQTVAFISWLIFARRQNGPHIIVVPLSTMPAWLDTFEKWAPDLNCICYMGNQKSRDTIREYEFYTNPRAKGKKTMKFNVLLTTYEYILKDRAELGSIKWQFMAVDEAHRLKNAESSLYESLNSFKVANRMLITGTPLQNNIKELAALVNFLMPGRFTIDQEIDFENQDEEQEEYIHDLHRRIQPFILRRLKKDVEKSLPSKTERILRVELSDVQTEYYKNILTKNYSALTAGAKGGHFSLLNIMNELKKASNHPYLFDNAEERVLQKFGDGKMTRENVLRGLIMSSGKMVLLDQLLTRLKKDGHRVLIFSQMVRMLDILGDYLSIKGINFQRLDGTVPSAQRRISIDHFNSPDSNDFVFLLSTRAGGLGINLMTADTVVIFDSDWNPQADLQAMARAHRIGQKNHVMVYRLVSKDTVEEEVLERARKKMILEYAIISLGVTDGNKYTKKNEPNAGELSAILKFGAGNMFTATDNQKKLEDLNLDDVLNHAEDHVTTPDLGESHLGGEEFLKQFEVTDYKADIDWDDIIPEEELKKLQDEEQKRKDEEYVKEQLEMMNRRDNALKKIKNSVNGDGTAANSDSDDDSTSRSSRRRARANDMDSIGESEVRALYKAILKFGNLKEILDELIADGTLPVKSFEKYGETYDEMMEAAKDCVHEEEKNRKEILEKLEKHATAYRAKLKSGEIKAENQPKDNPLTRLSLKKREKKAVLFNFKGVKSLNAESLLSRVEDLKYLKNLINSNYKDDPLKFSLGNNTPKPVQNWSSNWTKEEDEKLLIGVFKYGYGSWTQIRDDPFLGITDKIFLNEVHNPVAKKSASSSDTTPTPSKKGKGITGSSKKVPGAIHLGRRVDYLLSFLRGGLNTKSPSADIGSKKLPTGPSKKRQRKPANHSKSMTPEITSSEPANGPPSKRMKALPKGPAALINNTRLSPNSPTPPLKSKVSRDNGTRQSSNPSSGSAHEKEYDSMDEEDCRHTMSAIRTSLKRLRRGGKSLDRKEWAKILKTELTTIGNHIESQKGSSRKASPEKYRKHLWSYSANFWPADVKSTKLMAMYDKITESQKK

For part of these data: Measured potencies and affinities stand elsewhere.

Sequence of Sialic acid-binding Ig-like lectin 9 (Homo sapiens) (Q9Y336 whole entry): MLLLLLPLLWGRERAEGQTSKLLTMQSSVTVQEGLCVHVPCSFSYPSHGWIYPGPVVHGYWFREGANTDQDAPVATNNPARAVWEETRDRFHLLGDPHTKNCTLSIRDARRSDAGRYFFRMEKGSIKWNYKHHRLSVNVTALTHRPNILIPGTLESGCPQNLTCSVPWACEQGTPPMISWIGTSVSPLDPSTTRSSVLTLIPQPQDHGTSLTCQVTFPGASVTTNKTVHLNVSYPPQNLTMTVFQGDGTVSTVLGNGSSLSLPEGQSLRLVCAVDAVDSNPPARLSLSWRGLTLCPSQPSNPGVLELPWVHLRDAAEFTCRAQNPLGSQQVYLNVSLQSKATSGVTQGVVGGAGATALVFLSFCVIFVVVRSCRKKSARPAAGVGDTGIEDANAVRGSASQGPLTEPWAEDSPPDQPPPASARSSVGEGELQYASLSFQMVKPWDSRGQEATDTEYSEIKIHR
Sequence of Protein translocase subunit SecA (Escherichia coli (strain K12)) (P10408 whole entry): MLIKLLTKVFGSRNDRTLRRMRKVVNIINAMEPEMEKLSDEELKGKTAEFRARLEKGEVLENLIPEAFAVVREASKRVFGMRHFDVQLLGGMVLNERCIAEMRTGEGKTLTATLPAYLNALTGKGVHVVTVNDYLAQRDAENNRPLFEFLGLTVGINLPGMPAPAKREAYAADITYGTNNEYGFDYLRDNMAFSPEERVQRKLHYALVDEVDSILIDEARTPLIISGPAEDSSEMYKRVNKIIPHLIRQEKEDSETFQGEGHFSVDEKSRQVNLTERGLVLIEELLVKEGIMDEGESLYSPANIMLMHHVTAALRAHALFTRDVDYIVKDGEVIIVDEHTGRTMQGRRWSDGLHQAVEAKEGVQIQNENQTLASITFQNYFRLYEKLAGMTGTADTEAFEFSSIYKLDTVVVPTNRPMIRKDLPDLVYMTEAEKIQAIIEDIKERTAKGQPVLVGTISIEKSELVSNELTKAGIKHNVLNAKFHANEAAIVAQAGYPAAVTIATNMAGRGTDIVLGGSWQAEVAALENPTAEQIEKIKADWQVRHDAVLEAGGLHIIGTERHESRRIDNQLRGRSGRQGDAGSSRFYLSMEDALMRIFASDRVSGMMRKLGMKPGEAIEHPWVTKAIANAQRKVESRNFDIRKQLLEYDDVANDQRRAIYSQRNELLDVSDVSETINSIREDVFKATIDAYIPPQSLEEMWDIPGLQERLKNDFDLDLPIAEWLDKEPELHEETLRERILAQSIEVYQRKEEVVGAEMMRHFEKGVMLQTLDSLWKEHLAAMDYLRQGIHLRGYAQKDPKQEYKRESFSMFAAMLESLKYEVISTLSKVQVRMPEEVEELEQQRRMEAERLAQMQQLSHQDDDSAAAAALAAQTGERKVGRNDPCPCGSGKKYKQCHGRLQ

With `c1cncc(-c2nccc(CN3CCCC3)n2)c1`, the Percent Effect in test [1] is -0.958%; in test [2] it was 6.76%; in test [3], 11.4%; in [4], -5.74%; in the test with Trypanosoma cruzi it was 2.37%; in test [5], -22%. Also, the Percent Effect is 19.5% in test [6]; -2.71% in the test listed under Homo sapiens; 9.68% in test [7]; 14.3% in test [8]; -16.2% in [9].
`COc1c(C2CCCN2C(=O)c2ccnc(N(C)C)c2)c(C)nn1C` (centres undefined): the Percent Effect in test [1] is -4.71%; in [2], 5.2%; in test [3], 4.01%; in test [4], 13.2%; in the test on Trypanosoma cruzi, -4.21%; in [5], 2.74%. The Percent Effect was 5.58% in test [6]; 14% in the test listed under Homo sapiens; 4.76% in test [7]; 7.06% in test [8]; -20% in [9].
Turning to `Cc1cnn(C2CCCN(C(=O)CCCOc3cccc(F)c3)C2)c1` (centres undefined), the Percent Effect in [1] is -4.89%; in [2], -1.27%; in test [3] it was 42.4%; in test [4], 2.93%; in the test on Trypanosoma cruzi, 0.513%; in [5], 4.52%. In addition, the Percent Effect in test [6] is 0%; in the test filed under Homo sapiens, 3.38%; in test [7], -3.12%; in [8], -5.06%; in test [9], -28.9%.
Consider `Cc1nc(C)n(CC2CN(CC(=O)Nc3cccnc3)CCO2)n1` (centres undefined), for which the Percent Effect in test [1] is -3.48%; in test [2], 4.17%; in [3], 1.48%; in test [4], -1.08%; with Trypanosoma cruzi, -0.486%; in test [5], 2.65%. In addition, the Percent Effect in [6] was 2.1%; in the test filed under Homo sapiens, -1.3%; in test [7], 4.21%; in [8] it was 5.13%; in test [9], 0.336%.
On to `COC[C@@]12CCO[C@@H]1CCN(C(=O)Cc1ccccc1F)C2`, for which the Percent Effect is 0.597% in test [1]; 19.2% in test [2]; -6.38% in test [3]; 8.82% in test [4]; -0.595% in the test on Trypanosoma cruzi; -3.19% in test [5]. The Percent Effect in test [6] was 12.2%; in the test listed under Homo sapiens, 5.78%; in [7], 8.33%; in [8], 11.1%; in test [9] it was -3.06%.
Consider `CN(C)c1ccc(C(=O)NCC2(O)CCOCC2)cc1`, for which the Percent Effect in [1] was -4.98%; in test [2], 2.7%; in test [3] it was -2.16%; in [4] it was 3.55%; with Trypanosoma cruzi, 3.48%; in test [5] it was 3.33%. In addition, the Percent Effect was 13.1% in test [6]; -3.96% in the test filed under Homo sapiens; 5.82% in test [7]; 12.2% in [8]; -5.31% in [9].
`CC(C)(C)C(=O)NCCc1ccn(-c2ccccc2)n1`: the Percent Effect in [1] is -5.41%; in test [2] it was 13.9%; in test [3], 0.882%; in test [4], 2.89%; with Trypanosoma cruzi, -0.923%; in [5], 4.09%. Moreover, the Percent Effect is 8.92% in test [6]; 2.37% in the test filed under Homo sapiens; 4.17% in test [7]; 17.7% in test [8]; -30% in test [9].
For the molecule `Cc1cnn(CC2CCCCN2C(=O)c2cc(C(N)=O)cs2)c1` (centres undefined), the Percent Effect in test [1] is -8.81%; in [2], 1.27%; in test [3], 1.77%; in test [4], -2.33%; with Trypanosoma cruzi, 0.308%; in test [5] it was -2.37%. The Percent Effect was 8.4% in [6]; 17.1% in the test filed under Homo sapiens; -1.04% in [7]; -5.06% in [8]; -0.902% in [9].
Take `CC(C)CN1CCc2[nH]cnc2C12CCN(C(=O)c1cccnc1)CC2`: the Percent Effect in test [1] was -8.51%; in test [2], 0%; in test [3], -4.57%; in [4], 3.2%; in the test on Trypanosoma cruzi, -3.99%; in test [5], -1.56%. The Percent Effect in [6] was 14.3%; in the test filed under Homo sapiens, 12.4%; in test [7] it was -3.83%; in [8], -6.17%; in test [9], -6.87%.
